Assay results from PubChem BioAssay (NCATS).
Several values for one entry are separate records, joined by “and”; a condition that tells them apart may be missing. Identical values can stand only once. Records with an inconclusive call do not appear. Activity calls are given as the source filed them. Calls follow the shape of the dose curve; as a rule, active = well fitted cell-killing curve with a large enough effect; inconclusive = small, poorly fitted or top-dose-only effect; inactive = flat fitted curve, though single readings scatter.

Assay: Cellular viability qHTS for adrenocortical cancer (ACC) cell line SW-13 (AID 1963989); also: nearly all actives have a fitted effect of over 65% in size;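 as to activity (max response): cells grown in serum-free medium with ITS supplement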
Conditions: SW-13 ACC cells viability, CellTiter-Glo, 48 h; activity (max response): active compounds read low
Outline: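 IC50 and maximal-response values come from four-parameter logistic fits of titration data. SW-13 cells in serum-free medium received compounds (up to 46 uM final) for 48 h before CellTiter-Glo luminescence.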
% is scaled to controls: 0 for no effect and ±100 for the full control effect.

| SMILES | activity (max response) | Potency |
| --- | --- | --- |
| Cc1ccccc1N=Nc1ccc(N=Nc2c(O)ccc3ccccc23)c(C)c1 | 15.2% (inactive) |  |
| O=C(NOCCO)c1cc(CN2OCCCC2=O)c(F)c(F)c1Nc1ccc(I)cc1F |  | 7.08 µM (active) |
| COc1cc(C)c(/C=C/C(C)=C/C=C/C(C)=C/C(=O)O)c(C)c1C | -22.4% (inactive) |  |
| CC[C@H](Nc1ncnc2nc[nH]c12)c1nc2cccc(F)c2c(=O)n1-c1ccccc1 | -2.88% (inactive) |  |
| Cc1ccccc1N1CCN(CCc2nnc3n2CCCC3)CC1 | 9.97% (inactive) |  |
| CC(CSC(=O)c1ccccc1)C(=O)N1C[C@@H](Sc2ccccc2)C[C@H]1C(=O)O (stereo partly drawn) | -2.01% (inactive) |  |
| Cc1ccc(-c2ncc(Cl)cc2-c2ccc(S(C)(=O)=O)cc2)cn1 | 3.04% (inactive) and -7.76% (inactive) |  |
| CC[C@]1(O)CC2CN(CCc3c([nH]c4ccccc34)[C@@](C(=O)OC)(c3cc4c(cc3OC)N(C)[C@H]3[C@@](O)(C(=O)OC)[C@H](OC(C)=O)[C@]5(CC)C=CCN6CC[C@]43[C@@H]65)C2)C1 (stereo partly drawn) |  | 0.282 µM (active) |
| CN1Cc2c(N)cccc2C(c2ccccc2)C1 (stereo not drawn) | -0.946% (inactive) |  |
| CCN(CC)CCSC(=O)C(c1ccccc1)c1ccccc1 | -19.1% (inactive) |  |
| CC(C)n1ncnc1-c1cn2c(n1)-c1ccc(O[C@@H](C)C(N)=O)cc1OCC2 | -4.9% (inactive) |  |
| Cc1c(NC(=O)c2cc(C(N)=O)nc3cc(F)ccc23)c(C(F)(F)F)nn1Cc1ccc(C(C)(C)C)cc1 | 8.86% (inactive) |  |
| C=C[C@H]1CN2CCC1C[C@@H]2C(O)c1ccnc2ccc(OC)cc12 (stereo partly drawn) | 3.34% (inactive) |  |
